High-throughput results (PubChem BioAssay)
D1 antag – Antagonist of Human D 1 Dopamine Receptor: qHTS; activity change, negative = inhibition, % at 10 µM; HEK293 TREx D1 cells, calcium flux, dopamine EC80; stronger effect = lower value; 360,000 compounds, 3.2% hits; AID 504652, 2011; D(1A) dopamine receptor (Homo sapiens), P21728; in the data active = activity change below about -30%
Target sequence (P21728 whole entry, looked up): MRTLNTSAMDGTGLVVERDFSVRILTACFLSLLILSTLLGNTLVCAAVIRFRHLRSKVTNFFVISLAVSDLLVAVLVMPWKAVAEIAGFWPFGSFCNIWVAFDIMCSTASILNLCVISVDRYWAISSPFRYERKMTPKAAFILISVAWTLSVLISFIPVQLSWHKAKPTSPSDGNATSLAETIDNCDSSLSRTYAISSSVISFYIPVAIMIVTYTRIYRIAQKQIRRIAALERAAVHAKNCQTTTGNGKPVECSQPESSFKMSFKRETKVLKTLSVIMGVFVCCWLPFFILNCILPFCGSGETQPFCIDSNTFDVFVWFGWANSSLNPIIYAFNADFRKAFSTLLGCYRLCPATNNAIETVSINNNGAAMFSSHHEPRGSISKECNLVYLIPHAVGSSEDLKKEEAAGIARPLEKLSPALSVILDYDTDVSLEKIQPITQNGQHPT
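Allosteric or orthosteric antagonism assessed as attenuation of the calcium response to EC80 dopamine, added 180 s after compound, in induced HEK293 Trex D1 cells loaded with no-wash calcium dye.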
D1 PAM – Potentiators of Human D1 Dopamine Receptor: qHTS | HEK293 TREx D1 cells, calcium flux, dopamine EC20 potentiation | potentiation, % at 10 µM | 360,000 compounds, 0.036% hits; in the data active = potentiation above about 30%
TRPV1 agonist – HTS Assay for Compounds that Act as Agonists of the Vanilloid Receptor 1. Transient receptor potential cation channel subfamily V member 1 (Homo sapiens), Q8NER1. TRPV1-expressing cells, Fluo-8 calcium influx, agonist mode. activation, % at 8.33 µM. 320,000 compounds, 0.19% hits; in the data active = activation above about 80%; inconclusive = between about 30% and that limit
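Cells expressing TRPV1 were dye-loaded with Fluo-8 and read kinetically: 10 s baseline, 3 min after compound (agonist portion), then 2 min after EC20 capsaicin (allosteric enhancer portion). Calcium-bound dye fluorescence at 480/520 nm.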
TRPV1 PAM – HTS Assay for Compounds that Act as Potentiators of the Vanilloid Receptor 1. Transient receptor potential cation channel subfamily V member 1 (Homo sapiens), Q8NER1. TRPV1-expressing cells, Fluo-8 calcium influx, capsaicin EC20 potentiation. potentiation, % at 8.33 µM. 320,000 compounds, 0.02% hits. AID 540277, 2011; in the data active = potentiation above about 80%; inconclusive = between about 30% and that limit
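Cells expressing TRPV1 were dye-loaded with Fluo-8 and read kinetically: 10 s baseline, 3 min after compound (agonist portion), then 2 min after EC20 capsaicin (allosteric enhancer portion). Calcium-bound dye fluorescence at 480/520 nm.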
D1 agonist – Allosteric Agonists of the Human D1 Dopamine Receptor: qHTS. AID 504660, 2011. 360,000 compounds, 1% hits. HEK293 T-REx D1 cells, calcium flux, agonist mode. activation, % at 2 µM; in the data active = activation above about 30%
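Inducible HEK293 T-REx D1 cells, force-coupled to calcium signalling, were plated at 4000 cells/well with tetracycline and held overnight at 30 C. After no-wash calcium dye loading, compound-evoked calcium rise over 180 s flagged agonists.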
Hits are given with their value; n = inactive; u = inconclusive; x = no result given. In the library only some 4.2% were active in any assay of this set; here they are far more common.

SMILES	D1 antag	D1 PAM	TRPV1 agonist	TRPV1 PAM	D1 agonist
COc1cc(CCC(=O)OCC(=O)Nc2ccc(Br)cc2F)cc(OC)c1OC	n	x	n	n	n
Cc1nnc(SCC(=O)Nc2sc3c(c2C(N)=O)CCCC3)[nH]c1=O	n	n	n	u	n
CC1(C)N=C(c2ccc(F)cc2)C(=O)N1CC(=O)Nc1ccccc1Cl	n	n	x	x	n
CC(NCc1ccc(-c2ccccc2)cc1)C(O)c1ccccc1 (stereo not given)	n	n	n	n	200
CCC(C(=O)Nc1ccc(S(=O)(=O)N(C)C2CCN(C)CC2)cc1)c1ccccc1 (stereo not given)	n	n	n	n	30
CC(C(=O)Nc1cc(Cl)cc(Cl)c1)N1CCCC1 (stereo not given)	n	n	n	n	33
Cc1ccc(S(=O)(=O)N2CCCCC2)cc1NC(=O)C1CCC1	-34	x	n	n	n
CCN(CC)C(=O)c1cccc(NC(=O)c2ccc3c(=O)n4c(nc3c2)CCC4)c1	-40	n	n	n	n
O=C(O)c1ccc(Cn2cnc3sc4c(c3c2=O)CCCC4)cc1	n	n	n	n	n
CCn1c(=O)n(CC)c2cc(N3CCCC3)c(NC(=O)c3ccc(C)cc3)cc21	n	n	n	n	n
COc1ccc(C(=O)N(Cc2ccccc2)c2cccc(C)c2)cc1	n	n	n	n	n
Clc1ccc(CCNC(c2cccc(Cl)c2)c2nnc(-c3ccccc3)o2)cc1 (stereo not given)	n	n	x	x	n
CCCCCn1c(CN2CCN(c3cccc(Cl)c3)CC2)nc2c1c(=O)n(C)c(=O)n2C	n	n	n	n	n
COc1cc(CNc2ccc3[nH]c(=O)[nH]c3c2)cc(Cl)c1OCc1ccccc1F	n	n	x	x	n
COc1ccc(Cl)cc1NC(=O)c1ccc2c(c1)CCCN2S(C)(=O)=O	n	n	x	x	n
CCCSc1ncc(Cl)c(C(=O)N(Cc2ccccc2)c2ccc(OC)cc2)n1	-36	n	x	x	n
COc1ccc(-n2cc(C(=O)c3cc(Cl)ccc3O)cc(C#N)c2=O)cc1	-35	n	n	n	n
CNC(=O)c1ccccc1NC(=O)c1ccco1	n	n	n	n	n
CN(C)c1ccc(/C=C(\C#N)C(=O)NCc2ccco2)cc1	n	n	n	n	35.1
Cc1cc(C)n(CC(=O)c2ccc(Br)cc2)c(=O)c1C#N	n	n	n	n	n
O=C(c1ccc([N+](=O)[O-])o1)N1CCN(c2nc3c(F)cc(F)cc3s2)CC1	-30.6	n	u	n	n
CCN(CC)C(=O)CC(c1cc(OC)c(OC)c(OC)c1)c1c(OC)cc(OC)c2c(-c3ccccc3)cc(=O)oc12 (stereo not given)	-100	n	n	n	n
COc1ccccc1C(=O)n1nc(-c2ccco2)nc1N	-82.0	n	n	n	n
Cc1cccc(NC(=O)Cn2c(=O)oc3cc(S(=O)(=O)NCc4ccccc4)ccc32)c1	-35	n	x	x	n
OC(c1cc(-c2ccc(C(F)(F)F)cc2)nc(C(F)(F)F)c1)C1CCCCN1 (stereo not given)	n	n	n	n	158
SMILES	D1 antag	D1 PAM	TRPV1 agonist	TRPV1 PAM	D1 agonist
COc1ccc(NS(=O)(=O)c2ccc(-c3cnc(C4CC4)o3)cc2)cc1OC	-31	n	n	n	n
COC(=O)CS(=O)(=O)c1nc2ccccc2nc1N1CCCCC1	n	n	x	x	n
Cc1ccc(CNC(=O)CCc2c(C)nc3c(c(C)nn3-c3ccc(C)cc3)c2C)cc1	n	n	u	n	n
Cc1ccc(S(=O)(=O)N2CCN(Cc3nnc(-c4c(-c5ccccc5)noc4C)o3)CC2)cc1	-41.7	x	n	n	n
Cc1ccc(-n2nc(-c3ccc(N)cc3)cc2N)cc1	n	n	n	n	n
COc1cccc(OCCCn2cc(/C=C3/C(=N)N4C=C(C)SC4=NC3=O)c3ccccc32)c1	n	n	n	n	34.4
Cc1ccccc1OCc1n(CC(=O)OC2CC(C)CCC2C(C)C)c2ccccc2[n+]1C (stereo not given)	n	n	n	n	n
O=C(Nc1ccccc1F)c1ccc(-c2ccccc2)s1	n	n	x	x	n
CC1CCN(C(=O)CSc2nc3ccccc3c(=O)n2Cc2ccc3c(c2)OCO3)CC1	n	n	82	n	n
COc1ccc2oc(C(=O)OCC(=O)NC3CCCC3)c(C)c2c1	-37	n	n	n	n
COc1ccc(C(=O)NC(=S)N2CCN(c3ccccc3OC)CC2)cc1	n	x	n	n	n
CC(=O)c1csc(-c2ccccc2)n1	-55	n	n	n	n
O=C(NCCSCc1ccco1)Nc1ccc(Cl)cc1	-30	n	u	n	n
O=C(/C(N=Nc1cccc([N+](=O)[O-])c1)=C(/O)c1ccc(Br)cc1)C(F)(F)F	-30	n	n	n	n
O=C(Nc1ccc(Cl)cc1)Nc1ccc(Cl)c(Cl)c1	-33.6	n	n	n	n
COc1cc(CC(=O)OCC(=O)NCc2ccc(C)cc2)cc(OC)c1OC	n	n	n	n	n
CC1CCCN(CCCNC(=O)c2ccc(NC(=O)C3=CSCCO3)cc2)C1 (stereo not given)	n	n	n	n	n
COC(=O)c1ccccc1NC(=O)NCc1ccc2c(c1)CCN2C(=O)c1ccccc1	n	n	x	x	n
CCc1cccc(NC(=O)Cn2nc(-c3cc(C)ccc3C)ccc2=O)c1	n	n	x	x	n
CCOC(=O)c1cnc2ccc(OC(F)(F)F)cc2c1Nc1ccccc1C(=O)O	n	n	x	x	n
Cc1ccc(S(=O)(=O)N2CCCCC2)cc1NC(=O)C1=NN(c2ccccc2)C(=O)CC1	-44	n	n	n	n
CC1CCCN(C(=O)CSc2c3c(nc4cc(Cl)ccc24)CCCC3)C1 (stereo not given)	n	n	x	x	n
Cc1[nH]c(=O)[nH]c(=O)c1S(=O)(=O)N1CCCC(C(=O)NCCc2ccc(Cl)cc2)C1 (stereo not given)	-34.8	n	n	n	n
Cc1ccc(-n2cc(C(C)(C)C)[nH]c2=S)cc1	-46	n	n	n	n
COc1ccc(C(=O)NCCS(=O)(=O)NCc2ccccc2)cc1	n	n	n	n	n
